Source: PubChem (National Center for Advancing Translational Sciences (NCATS))
Compounds with a hit are over-represented: about 2.8% of the library has one in this group of screens.
Pol eta inh – blocks human DNA polymerase eta activity. Q9Y253. recombinant Pol eta, fluorescent DNA replication assay. Potency, µM (doses to about 114 µM), without a hit: top-dose activity change, negative = inhibition, most hits filed as inhibitors. hit rate 1.2% among 390,000; also: potency is read from the fitted curve at half-maximal effect; % is scaled to controls: 0 for no effect and ±100 for the full control effect
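Pol eta at 10 nM preincubated with compounds 15 min at room temperature; reaction started with fluorescent substrate (50 nM final) and read kinetically at 0 and 10 min.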
POLB inh – inhibitors of human DNA polymerase beta; hit rate 1.3% among 340,000; Pol beta primer extension/strand displacement, fluorescence kinetic; Potency, µM (top dose mostly 114 µM), inactives show top-dose activity change, negative = inhibition, actives largely listed as inhibitors; AID 485314; also: potency is read from the fitted curve at half-maximal effect; % is scaled to controls: 0 for no effect and ±100 for the full control effect
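Curves were derived by four-parameter Hill fits of normalized qHTS data. The kinetic fluorescent primer-extension read was taken at 0 and 10 min after 50 nM substrate, following a 15 min room-temperature preincubation of 10 nM enzyme with compounds.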
WRN inhibitor – blocks human WRN helicase; Q14191; WRN helicase unwinding, fluorescent forked duplex, kinetic; Potency, µM (doses to about 114 µM), inactives show at the highest dose activity change, negative = inhibition, hits mostly inhibitors; hit rate 0.46% among 360,000; AID 651768; also: potency is read from the fitted curve at half-maximal effect; % is scaled to controls: 0 for no effect and ±100 for the full control effect; nearly all actives have a fitted effect of over 55% in size
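Screening of the MLSMR collection measured strand separation of a quenched forked DNA duplex (100 nM) by 20 nM WRN with 2 mM ATP, all final. Compounds were preincubated with enzyme 15 min at room temperature.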
POLK inh – inhibitors of human DNA polymerase kappa. purified Pol kappa, fluorescent DNA synthesis assay, 10 min. Potency, µM (titrated, usually from 107 µM), without a hit: at the top dose activity, negative = inhibition, most hits filed as inhibitors. hit rate 0.53% among 400,000. AID 588579; also: potency is read from the fitted curve at half-maximal effect; % is scaled to controls: 0 for no effect and ±100 for the full control effect
Target sequence (Q9UBT6 whole entry, looked up): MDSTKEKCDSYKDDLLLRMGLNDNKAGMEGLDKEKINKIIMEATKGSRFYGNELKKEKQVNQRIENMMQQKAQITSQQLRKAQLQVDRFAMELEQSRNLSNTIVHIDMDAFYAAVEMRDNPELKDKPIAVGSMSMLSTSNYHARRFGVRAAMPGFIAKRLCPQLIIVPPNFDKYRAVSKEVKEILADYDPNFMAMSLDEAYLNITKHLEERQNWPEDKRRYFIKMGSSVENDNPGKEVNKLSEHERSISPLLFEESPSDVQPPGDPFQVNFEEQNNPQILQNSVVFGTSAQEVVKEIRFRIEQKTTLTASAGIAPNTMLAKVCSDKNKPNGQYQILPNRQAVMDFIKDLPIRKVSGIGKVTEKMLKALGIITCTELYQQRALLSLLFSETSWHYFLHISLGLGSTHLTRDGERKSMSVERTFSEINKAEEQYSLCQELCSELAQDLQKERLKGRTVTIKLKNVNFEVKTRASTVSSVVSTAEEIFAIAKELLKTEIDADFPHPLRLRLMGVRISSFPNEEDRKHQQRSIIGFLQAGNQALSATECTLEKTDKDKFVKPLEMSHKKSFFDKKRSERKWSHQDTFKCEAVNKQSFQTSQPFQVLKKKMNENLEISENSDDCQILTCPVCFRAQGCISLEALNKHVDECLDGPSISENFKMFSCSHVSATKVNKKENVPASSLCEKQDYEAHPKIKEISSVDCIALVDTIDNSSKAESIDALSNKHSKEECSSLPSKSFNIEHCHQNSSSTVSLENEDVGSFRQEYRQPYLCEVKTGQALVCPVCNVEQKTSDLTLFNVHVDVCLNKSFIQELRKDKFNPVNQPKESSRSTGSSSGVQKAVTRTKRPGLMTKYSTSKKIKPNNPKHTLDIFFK
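Activity was followed as the change in fluorescence between reads at 0 and 10 min after starting the reaction with 50 nM substrate. Beforehand, 10 nM polymerase had been preincubated with compound for 15 min at room temperature.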
POLI inh – DNA polymerase iota (human) inhibition; hit rate 1% among 390,000; Potency, µM (titrated, usually from 115 µM), for inactives: at the highest dose activity, negative = inhibition, hits mostly inhibitors; Q9UNA4; Pol iota fluorescent replication assay, 10 min; also: potency is read from the fitted curve at half-maximal effect
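Pol iota at 10 nM preincubated 15 min with compounds at room temperature; reaction started with fluorescent substrate, 50 nM final. Fluorescence read kinetically at 0 and 10 min; buffer-only wells as negative control.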
PI5P4Ka inh – blocks human PI5P4K alpha kinase activity. P48426. PI5P4Kalpha enzyme, ADP-Glo luminescence, 60 min; stronger effect = lower value. max response, %. hit rate 1.2% among 330,000. AID 652105; active = max response of -50% or lower; inconclusive = between -30% and -50%; inactive = -30% or higher; also: value at the top dose of about 77 µM; % is scaled to controls: 0 for no effect and ±100 for the full control effect
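Single end-point luminescence (ADP-Glo) quantified ADP from PI5P4Kalpha turnover; ATP 5 microM final, 1 h at RT, 0.1% CHAPS and 0.28 mM EGTA in HEPES pH 7.4.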
* marks the source's active call; other numbers are inactive results; ? = inconclusive; . = no result shown; [ ] = another dose, or the depositor's remark. Unless noted, calls follow the shape of the dose curve; as a rule, active = well fitted curve in the direction sought with a large enough effect; inconclusive = small, poorly fitted or top-dose-only effect, or another doubt; inactive = no such curve, though single readings can be large; an effect the other way counts as inactive or inconclusive.

SMILES | Pol eta inh | POLB inh | WRN inhibitor | POLK inh | POLI inh | PI5P4Ka inh
CC(C)Cn1c(-c2ccco2)nc2c(c(=O)c3ccccc3n2C)c1=O | . | 40µM* | . | . | . | .
Cc1ccc(-c2nc3c4ccccc4ccn3c2Cc2ccsc2)cc1 | . | . | -6% | . | . | -1
COC(=O)/C(=C\C=C\c1ccccc1)NC(=O)c1ccccc1 | -2% | 23% | -26% | -3% | 21% | -54*
Cc1nnc(N2CCC(C(=O)NCc3ccc(F)cc3)CC2)c2nn(-c3ccc(Cl)cc3)c(C)c12 | -28% | 79µM* | . | -13% | 27% | .
O=C(NC(Cc1ccccc1)C(=O)O)/C(=C\c1ccco1)NC(=O)c1ccc(Br)cc1 (stereo unspecified) | ? | -22% | ? | 50µM* | 20µM* | -16
CCN(CC(=O)Nc1cc(S(=O)(=O)N2CCOCC2)ccc1C)Cc1ccccc1 | -8% | . | 1% | -8% | 7% | -4
Cc1c(C(=O)O)sc2nc(SCC(=O)Nc3ccc(S(=O)(=O)NCCCC(=O)O)cc3)[nH]c(=O)c12 | -4% | 1% | -3% | ? | -29% | -70*
Cc1nc(CC(C)C)cc(C(=O)N2CCCC(CNS(=O)(=O)c3cccs3)C2)n1 (stereo unspecified) | 0% | -1% | -5% | -14% | 16% | 2
COc1ccc(/C=N\NC(=O)c2cc3c(ccc4ccccc43)o2)cc1O | 50µM* | -20% | -13%[11.6 µM] | -18% | 28µM* | -6
COc1ccc(OC)c(/C=N/NC(=O)c2[nH]ncc2Br)c1 | -20% | 37% | 4% | -3% | -7%[58.9 µM] | -6
Nc1ccc2c(c1)-c1ccccc1S(=O)(=O)N2 | 45µM* | -2% | -33% | ? | 14µM* | ?
CCOc1cc(C#N)c(-n2nnc3c(sc4nc(C)cc(C)c43)c2=O)cc1OCC | 3% | 13% | . | -5% | ? | .
COc1ccccc1/C=C1\SC(=S)N(NS(=O)(=O)c2ccc(C)cc2)C1=O | 89µM* | ? | -6%[11.6 µM] | -7% | ? | ?
COc1ccc(OC)c(NC(=O)CSc2nc3n[nH]c(C)c3c(=N)n2-c2cccc(Cl)c2C)c1 | -6% | 1% | -7% | -7% | -3% | -2
O=C(CCn1cnc2ccccc2c1=O)NCc1ccccc1Cl | -12% | 0% | . | -5%[60.1 µM] | 9% | .
COc1ccc2c(c1)c(=O)oc1cc(OCC(=O)N3CCC(C)CC3)ccc12 | 79µM* | 22µM* | ? | ? | 18µM* | .
CC(C(=O)NC1CCCC1)n1c(-c2ccccn2)nc2ccccc21 (stereo unspecified) | . | . | 1% | . | . | 1
Cc1ccc(-c2ccc(CCC(=O)O)n2C(C)C)cc1 | -7% | 15% | 4% | 3% | -11% | 3
O=C(COC(=O)Cn1nnc(-c2ccccc2)n1)Nc1cc(F)ccc1F | -15% | . | 1% | -16% | -12% | 2
Cc1cc(=O)oc2cc(OCc3ccc(C(=O)N4CCN(c5ccc([N+](=O)[O-])cc5)CC4)cc3)ccc12 | 15% | 14% | -8% | -6%[60.1 µM] | -13% | -24
Cc1ccc(OCC(=O)Nc2ccccc2C(=O)OCc2cc(=O)n3ccsc3n2)cc1C | 2% | -1% | . | -4%[60.1 µM] | -20% | .
O=C(CNc1ccc2ccccc2c1)N/N=C/c1ccc(C(=O)O)cc1 | 1% | 10% | -15% | ? | ? | 8
O=C(CCCN1C(=O)/C(=C\c2ccco2)SC1=S)Nc1ccc2ccccc2c1 | ? | 20µM* | 0% | -13% | 215% | -24
Cc1ccc(C(C[N+](=O)[O-])n2nc(C)cc2C)cc1 (stereo unspecified) | -18% | -9% | ? | -5% | 6% | 6
CC(C)c1noc(-c2ccccc2OCC(=O)Nc2ccc([N+](=O)[O-])cc2)n1 | -13% | 2% | . | -12% | 36% | .
SMILES | Pol eta inh | POLB inh | WRN inhibitor | POLK inh | POLI inh | PI5P4Ka inh
N#Cc1cc(N2CCCCC2)c([N+](=O)[O-])cc1C#N | -5% | 2% | 4% | -10%[60.1 µM] | -11% | 1
COCCn1c(SCC(=O)NCc2ccco2)nc2cccnc21 | ? | 45µM* | -16% | -21% | ? | -10
Cn1c(=O)c2c(n3c4ccccc4nc13)NC(=O)CC2c1ccccc1F (stereo unspecified) | -13% | -2% | . | 2%[60.1 µM] | 0% | .
Cn1c(=O)c(S(=O)C2CCCCC2)c(O)c2ccccc21 (stereo unspecified) | 0% | . | 0% | -5% | 24% | -3
CC(=O)Nc1cc(-c2ccc(F)cc2)cn2c(-c3ccc(F)c(Cl)c3)cnc12 | . | . | -9% | . | . | -1
Cc1ccc(NC(=O)CSc2ncc(S(=O)(=O)c3ccc(C(C)C)cc3)c(=O)[nH]2)cc1C | ? | 20µM* | . | -13% | ? | .
COc1ccc(C(=O)CSc2ccc(-c3ccco3)nn2)cc1 | ? | 14µM* | -25% | -24% | ? | ?
O=C(O)c1ccccc1-c1ccc(/C=C2\SC(=O)N(c3ccccc3)C2=O)o1 | ? | ? | -6%[11.6 µM] | -24% | ? | -1
COc1cc(C(=O)Nc2nc3ccc(S(=O)(=O)N4CCOCC4)cc3s2)cc(OC)c1OC | -3% | 0% | 50µM* | -8% | 15% | .
COc1ccc(CN(C)CC(=O)Nc2sc3c(c2C#N)CCC3)c(OC)c1 | -26% | 20µM* | 0%[57.1 µM] | -13% | 32% | 14
CC(C)(C)c1ccc(C(=O)Nc2nc3nc(-c4ccccc4)cc(=O)n3[nH]2)cc1 | -21% | 45µM* | . | -16% | ? | .
COc1ccccc1CNS(=O)(=O)c1ccc2[nH]cc(C(=O)O)c(=O)c2c1 | 3.2µM* | 28µM* | -24% | 79µM* | ? | -9
COc1ccc2c(c1)CC(C(=O)NCCCN1CCN(c3cccc(Cl)c3)CC1)CO2 (stereo unspecified) | -12% | 3% | . | -6%[60.1 µM] | ? | .
Cc1ccc(CNC(=O)c2ccc(CSCc3ccccc3Cl)o2)cc1 | 6% | -18% | . | -1%[60.1 µM] | 0% | .
CC1=C(C(=O)N(C)C)CC(CC(=O)NCCCN(C)C)C(=O)N1Cc1ccccc1 (stereo unspecified) | -9% | . | 9% | . | . | -2
C=CC1=C(C)C2=Cc3c(C=C)c(C)c4[n]3[Sn+2][n]3c(c(C)c(CCC(=O)O)c3=CC3=NC(=C4)C(C)=C3CCC(=O)O)=CC1=N2 | . | . | . | 13µM* | . | .
NS(=O)(=O)c1cc(Cl)c(NC(=O)COC(=O)c2ccccn2)c(Cl)c1 | 79µM* | . | -10% | -34% | 40µM* | ?
O=C1/C(=C/c2cccs2)SC(=S)N1NS(=O)(=O)c1ccccc1 | 0% | -4% | -14% | -14% | -2% | -73*
CCc1ccccc1N(C)S(=O)(=O)c1ccc(-c2cc(C)no2)s1 | -11% | 5% | 8% | 8% | 26% | 2
